Bioassay records from PubChem.
Shiga inhibitor: A qHTS for Small Molecule Inhibitors of Shiga Toxin. inhibition, % at 38.7 µM. hit rate 9.2% among 290,000. Vero cells, Shiga toxin protein synthesis inhibition reporter; in the data active means inhibition mostly above about 28%, no sharp cut-off; inactive means mostly below about 43%; further: 0% is about no effect
CHX counter: Cycloheximide Counterscreen for Small Molecule Inhibitors of Shiga Toxin; max response, %; hit rate 12% among 300,000; cell reporter, cycloheximide protein synthesis inhibition counterscreen; in the data active means max response mostly above about 13%, no sharp cut-off; inactive means mostly below about 14%; further: read at 38.3 µM for the half of the compounds with a filed dose; 0% is about no effect
TbPYK inhibitor: qHTS of Trypanosoma Brucei Inhibitors | pyruvate kinase (Trypanosoma brucei), Q57TT1 | TbPYK enzyme, Kinase-Glo Plus ATP luminescence, 45 min | Potency, µM (series often up to 76.8 µM), without a hit: at the highest dose activity, negative = inhibition, most hits filed as inhibitors | hit rate 0.12% among 410,000 | AID 624173, 2012; active means well fitted curve in the direction sought with a large enough effect; inconclusive means small, poorly fitted or top-dose-only effect, or another doubt; inactive means no such curve, though single readings can be large; an effect the other way counts as inactive or inconclusive; further: potency means the concentration at half of the fitted maximal effect; on the % scale 0 is the no-effect control and ±100 the full control effect; nearly all actives have a fitted effect of over 50% in size
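Readout: single end-point luminescence (Kinase-Glo Plus, 10 min). Reaction conditions were TbPYK/substrate plus 130 uM ADP, 45 min at RT, pH 7.2 TEA buffer. No-enzyme wells served as controls, and data were normalized before concentration-response fitting.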
LmPK inhibitor: qHTS Assay for Inhibitors of Leishmania Mexicana Pyruvate Kinase (LmPK); Q27686; purified LmPK, Kinase-Glo ATP luminescence, 1 h; Potency, µM (top dose mostly 57.5 µM), inactives show at the top dose activity change, negative = inhibition, most hits filed as inhibitors; hit rate 0.37% among 290,000; AID 1721, 2009; active means well fitted curve in the direction sought with a large enough effect; inconclusive means small, poorly fitted or top-dose-only effect, or another doubt; inactive means no such curve, though single readings can be large; an effect the other way counts as inactive or inconclusive; further: potency means the concentration at half of the fitted maximal effect; on the % scale 0 is the no-effect control and ±100 the full control effect
Target sequence (Q27686 whole entry, looked up): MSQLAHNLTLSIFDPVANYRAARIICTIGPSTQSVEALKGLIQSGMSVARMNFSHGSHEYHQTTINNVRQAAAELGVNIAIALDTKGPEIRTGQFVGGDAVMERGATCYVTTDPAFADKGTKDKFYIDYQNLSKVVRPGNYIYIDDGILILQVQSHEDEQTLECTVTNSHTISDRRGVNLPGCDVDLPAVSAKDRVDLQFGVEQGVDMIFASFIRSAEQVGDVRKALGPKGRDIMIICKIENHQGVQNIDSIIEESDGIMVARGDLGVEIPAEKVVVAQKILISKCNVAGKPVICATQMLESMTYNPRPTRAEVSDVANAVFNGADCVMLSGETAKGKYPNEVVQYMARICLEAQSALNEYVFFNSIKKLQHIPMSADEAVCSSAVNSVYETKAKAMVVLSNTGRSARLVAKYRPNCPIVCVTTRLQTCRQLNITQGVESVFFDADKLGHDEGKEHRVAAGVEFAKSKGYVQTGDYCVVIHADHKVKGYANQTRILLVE
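In 50 mM imidazole pH 7.2 with 7 mM MgCl2, LmPK (0.1 nM) turned over PEP (0.5 mM) and ADP (0.1 mM) for 1 h at room temperature. Luciferase read-out of ATP.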
SARS PLP yeast: qHTS of Yeast-based Assay for SARS-CoV PLP; S. cerevisiae expressing SARS-CoV PLpro, growth rescue; Potency, µM (doses to about 32.9 µM), for the others: at the highest dose activity, positive = growth rescue, actives largely listed as activators; hit rate 0.19% among 330,000; further: potency means the concentration at half of the fitted maximal effect; 0% is about no effect; nearly all actives have a fitted effect of over 55% in size
NS1 inh: qHTS Assay for Inhibitors of Influenza NS1 Protein Function; Potency, µM (titrated, usually from 46.1 µM), without a hit: top-dose activity, positive = more growth; hit rate 0.4% among 270,000; further: potency means the concentration at half of the fitted maximal effect; actives are rising curves; nearly all actives have a fitted effect of over 50% in size
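OD600 was taken as the measure of yeast growth restored by compound in an NS1-expressing S. cerevisiae strain. Cells had been washed out of glucose medium and diluted 1:100 into galactose -URA medium, pH 6.0.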
Starred values were filed as active, the others as inactive; u = inconclusive; x = not tested or not shown. Many of the other results were omitted from the sample, so hits are more common in it than they were. Unless noted, the call rests on the fitted dose curve.

SMILES | Shiga inhibitor | CHX counter | TbPYK inhibitor | LmPK inhibitor | SARS PLP yeast | NS1 inh
O=C(CSCc1ccc(F)cc1)NCc1ccc(F)cc1 | 60 | -2 | -3% | 1% | 0% | x
CCOC(=O)c1cccc(NC(=O)/C=C/c2ccc3c(c2)OCO3)c1 | 45* | 31* | -3% | -4% | -31% | -5%
CC1CCN(c2ccc(-c3ccc(NC(=O)C(F)(F)F)cc3)nn2)CC1 | 41* | 36* | -2% | -7% | -1% | -4%
N=c1oc2ccccc2cc1C(=O)Nc1cccc(F)c1 | 73* | 41* | -1% | -3% | 0% | 1%
COc1c(O)cc2c(c1O)C(=O)CC(c1ccccc1)O2 (configuration not stated) | 71* | 44* | x | -3% | -4% | -48%
Cc1ccc(CSc2nnc(NC(=O)C3COc4ccccc4O3)s2)cc1 (configuration not stated) | -3 | 2 | -1% | 1% | -5% | 3%
Cc1ccc(-c2noc(CSc3ccccc3)n2)cc1 | 77* | 33* | -5% | -11% | -10% | 1%
O=C(Nc1cccc(C(F)(F)F)c1)Nc1cc(Cl)ccc1C(=O)O | 4 | 9 | x | x | x | x
Nc1ccccc1C(=O)NNC(=O)C(=O)/C=C(\O)c1ccccc1 | 53* | 33* | 3% | 1% | -1% | 7%
COc1ccc(C2C(C#N)=C(N)Oc3cc(O)ccc32)cc1 (configuration not stated) | x | x | 3% | x | x | x
COc1ccccc1N1CCN(C(=O)c2cc(-c3ccc(C)cc3)on2)CC1 | 55* | 19* | 2% | -11% | -12% | -73%
Cc1cc(O)c(C(=O)/C=C/c2ccccc2Br)c(=O)o1 | x | 20* | 4% | -1% | -2% | u
COCOc1cccc(CN2CCC2(C)C(=O)Nc2ccc(C)c(O)c2)c1 (configuration not stated) | x | x | 3% | x | x | x
CN(Cc1ccccc1)C(=O)COc1ccccc1Cl | -5 | 5 | -4% | -11% | -1% | -3%
CCC1Oc2ccccc2C(=O)N(CC(=O)c2ccc3c(c2)OCCO3)C1=O (configuration not stated) | 46 | 34* | 0% | 4% | -9% | 4%
CCOC(=O)/C=C/C(=O)Nc1ccccc1-c1ccccc1NC(=O)/C=C/C(=O)OCC | 13 | 33* | -12% | 0% | -4% | 2%
O=C(CCCC(=O)N(c1ccc2c(c1)OCCO2)C(C(=O)NC1CCCCC1)c1ccc(Cl)cc1)Nc1ccccn1 (configuration not stated) | 33* | 24* | 0% | 3% | 1% | 3%
CN(Cc1ccccn1)C(=O)c1cc(COc2ccc(F)c(F)c2)on1 | x | x | -3% | x | x | x
Cc1ccc(-c2nc3ccccc3[nH]2)cc1NC(=S)NC(=O)c1ccccc1Br | 4 | 13 | -7% | -1% | -28% | -122%
CCCCn1c(N)c(N(CCOC)C(=O)c2ccc(Cl)c(S(=O)(=O)N3CCCCC3)c2)c(=O)[nH]c1=O | x | x | 0% | x | -6% | x
Cc1cccc(Cn2cccc2CNS(=O)(=O)c2ccc(C)c(C)c2)c1 | x | x | 1% | x | x | x
COc1ccc(-c2csc(Nc3ccccc3)[n+]2Cc2ccccc2)cc1 | 55* | 38* | 1% | 1% | -8% | x
CCOC(=O)[C@]12CCC=C1N(Cc1ccco1)C(=O)[C@H](CC(=O)NCC13CC4CC(CC(C4)C1)C3)C2 | x | x | -6% | x | x | x
Cc1ccc(C)c(-n2c(-c3csc(C)c3)n[nH]c2=S)c1 | -22 | -2 | u | 7.9µM* | 9% | -3%
Clc1cccc(Cl)c1/C=C/c1nc2ccccc2[nH]1 | 78* | 31* | -5% | u | -48% | -66%
SMILES | Shiga inhibitor | CHX counter | TbPYK inhibitor | LmPK inhibitor | SARS PLP yeast | NS1 inh
COc1ccc(C)cc1NC(=O)Nc1ccccc1 | -3 | 6 | 0% | 1% | -7% | -67%
FCCCOc1ccc(-c2ccnc(-c3ccccc3)n2)cc1 | 81* | 28* | -7% | 0% | -14% | -3%
CCC(=O)Nc1ccc(N2CCC(C)CC2)cc1 | 15* | 33* | -9% | -4% | -4% | -1%
CCCC(=O)NCc1nc2ccccc2n1C | -7 | -4 | 1% | -6% | 1% | -10%
CC(=O)Nc1ccc(NC(=O)CSc2ccc(-c3ccc4c(c3)OCO4)nn2)cc1 | 21 | 18 | -16% | -7% | -13% | 4%
CCC1(C)Cc2c(sc3nc(NC)n(C)c(=O)c23)CO1 (configuration not stated) | 27 | 67* | -29% | -2% | -7% | -12%
O=C(C[C@@H]1C[C@@H]2c3cc(NS(=O)(=O)c4ccc(F)cc4)ccc3O[C@@H]2[C@@H](CO)O1)NC1CCCCC1 | x | x | 8% | x | x | x
Cc1ccc(Cn2ccsc2=NC(=O)COC(=O)c2ccc(O)cc2O)cc1 | 135* | 38* | -6% | -10% | 0% | 0%
Cc1[nH]c2ccccc2c1C(=O)C(=O)Nc1ccc2c(c1)OCO2 | 47* | 28* | 0% | 6% | 4% | -10%
COc1ccc(-c2nc(NC(C)=O)sc2-c2ccc(OC)cc2)cc1 | 37 | 0 | -5% | 9% | 2% | 9%
COc1ccc2oc(-c3ccco3)cc(=O)c2c1 | 68* | 50* | -12% | u | -6% | -36%
O=C(Oc1ccc2cc(Br)ccc2c1)N1CCCCCC1 | 58* | 48* | x | 0% | -31% | 7%
CCc1ccc(NC(=O)C2CCN(S(=O)(=O)c3cccs3)CC2)cc1 | 21 | 6 | 6% | -1% | 1% | -18%
NCC(=O)N[C@@H](CCCN=C(N)N)C(=O)NCC(=O)N[C@@H](CC(=O)O)C(=O)N[C@@H](CO)C(=O)O | 16 | -4 | x | x | x | x
CC/C(=N\NC(=O)c1ccccc1O)c1c(O)n(C2CCCCC2)c(=O)[nH]c1=O | 52* | 23* | -3% | 11% | -4% | -8%
Nc1ccc2c(=O)[nH][nH]c(=O)c2c1 | x | x | 2% | x | x | x
O=C1CSC(=S)N1/N=C/c1c(F)cccc1F | -4 | 9 | 1% | 1% | 1% | 11%
CCC(C(=O)Nc1nnc(-c2ccco2)s1)c1ccccc1 (configuration not stated) | -28 | -2 | 4% | 3% | -3% | -2%
Cc1ccc(NC(=O)O/N=C/c2ccc(F)cc2)cc1 | 47* | 33* | 7% | 2% | -7% | -11%
O=[N+]([O-])c1ccc(O)c(-c2ccnc3cc(-c4ccccc4)nn23)c1 | x | x | 0% | x | x | x
COC(c1ccccc1)c1nnc(CCC(=O)N(C)Cc2cccc(-n3cccn3)c2)o1 (configuration not stated) | 107* | 33* | -3% | -1% | -1% | -6%
Cc1cc(C)cc(NS(=O)(=O)c2ccc(NC(=O)C3CCCCC3C(=O)O)cc2)c1 (configuration not stated) | -7 | 12 | 1% | -3% | 2% | -7%
CCn1nc(CC(=O)O)c2ccccc2c1=O | 8 | -2 | 7% | 4% | 1% | 3%
CSc1ccccc1NC(=O)c1cccnc1 | 11 | 15* | -11% | 0% | -3% | 4%
CCOc1ccc(C(=O)NCC(c2ccc(Cl)cc2)N2CCCCC2)cc1 (configuration not stated) | x | x | -7% | x | x | x
CCCc1nc(SC)ncc1C(=O)N1CCN(c2ccc(Cl)cc2)CC1 | x | x | -8% | x | x | x
CC1=C(C(=O)Nc2ccccn2)C(c2ccccc2)n2ncnc2N1 (configuration not stated) | 11 | 15* | 9% | 5% | 3% | 3%
